Most compounds without a hit are left out; they make up all but 6.3% or so of the library.
TIM10 inh: TIM10 yeast growth inhibition; S. cerevisiae TIM10 strain growth, BacTiter-Glo luminescence, 24 h; inhibition, % at 10 µM; hit rate 1.4% among 330,000; AID 463195;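 active = inhibition of 40% or more at the single tested concentration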;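 note: wild-type TIM10 isogenic control strain grown at permissive 25 °C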
tim23-1 inh: tim23-1 yeast growth inhibition. hit rate 1.3% among 330,000. S. cerevisiae tim23-1 growth, BacTiter-Glo luminescence, 24 h. inhibition, % at 20 µM;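 active = growth inhibition of the mutant yeast at or above 50%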;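 note: temperature-sensitive mutant grown at 25 °C; plate controls were DMSO-treated mutant yeast for no effect and medium wells lacking yeast for full effect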
tim10-1 inh: growth inhibitors of tim10-1 mutant yeast | S. cerevisiae tim10-1 ts strain growth, BacTiter-Glo, 24 h | inhibition, % at 20 µM | hit rate 2.2% among 330,000 | AID 463190;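 active = inhibition of at least 40%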;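 note: mutant grown at 25 °C; 0% = DMSO wells with yeast and 100% = wells holding no yeast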
MPTP inh: permeability transition pore inhibition | isolated mouse mitochondria, Ca2+ swelling absorbance, 30 min | inhibition, % at 10 µM | hit rate 1.4% among 360,000 | AID 602449;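 active = inhibition of 50% or more, scaled per plate between neutral and stimulator controls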;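 note: 0% = DMSO wells given calcium and 100% = 1 mM EGTA wells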
Mdm2 MdmX PPI: human Mdm2/MdmX binding inhibition | O15151+Q00987 | SaOS-2 split-luciferase Mdm2/MdmX complementation, luminescence | inhibition, % at 8 µM | hit rate 3% among 330,000;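 active = inhibition of at least 50% at 8 µM in the primary screen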
Mdm2-MdmX conf: human Mdm2/MdmX binding inhibition, confirmed; shares compounds with Mdm2 MdmX PPI; inhibition, % at 8 µM; AID 489028; hit rate 55% among 10,000; luminescent assay; in the data active = inhibition above about 40%
Full FLuc ctr: counter-screen for Mdm2/MdmX inhibitors: full-length luciferase | shares compounds with Mdm2 MdmX PPI | SaOS-2 full-length luciferase counterscreen, luminescence | inhibition, % at 8 µM | hit rate 77% among 6,200 | AID 504607;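 active = mean inhibition at 8 µM reaching about 37%, which flags the compound as non-specific, limit read from the data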;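 note: p53-null SaOS-2 cells with luciferase driven by a doxycycline-inducible promoter; compound on cells about two nights before reading with doxycycline added after day one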
Numbers without * were called inactive; nt = no result given.

SMILES	TIM10 inh	tim23-1 inh	tim10-1 inh	MPTP inh	Mdm2 MdmX PPI	Mdm2-MdmX conf	others
CC(C)(C)c1cc(NC(=O)CCl)n(-c2ccccc2)n1	-168	-131	-209	0	79*	58*	Full FLuc ctr=24
c1cn2c(-c3ccc(N4CCOCC4)cc3)cncc2n1	nt	nt	nt	0	nt	nt
O=C(Nc1ccc2c(c1)OCO2)c1ccc2sc([C@H]3C[C@H](O)[C@@H](CO)O3)nc2c1	nt	nt	nt	-1	nt	nt
COc1ccc(Cl)cc1-c1nc(-c2ccc(Br)o2)no1	7	6	6	2	51*	20
Cc1onc(-c2ccccc2)c1C(=O)NCc1ccc2c(c1)OCO2	6	-11	8	0	21	nt
COc1ccc(-c2cc(C(F)F)n3ncc(C(=O)Nc4cc(C)on4)c3n2)cc1	-7	-12	20	3	59*	12
Oc1cccnc1Sc1cccc(C(F)(F)F)c1	-11	20	-7	7	17	nt
COc1cc(C2C(C#N)=C(N)N(Nc3ccccc3)C3=C2C(=O)CC(C)(C)C3)ccc1OCc1cccc(F)c1 (centres undefined)	14	21	21	-10	61*	19
COc1ccc([N+](=O)[O-])cc1Nc1ncnc2ccccc12	6	-6	1	1	14	nt
COc1ccccc1NC(=O)c1cc(-c2cc(OC)c(OC)c(OC)c2)nc2ccccc12	8	27	30	0	55*	29
Cc1ccc(NC(=O)CC2SC(=O)NC2=O)cc1 (centres undefined)	30	32	35	1	-16	nt
COc1cc2c(cc1OC)C(c1cccs1)N(C(=O)c1cccnc1)CC2 (centres undefined)	20	-4	8	-2	56*	58*	Full FLuc ctr=73*
Cc1ccc(C)c(CN2C(=O)c3ccccc3S(=O)c3ccc(C(=O)NCCCN4CCCC4)cc32)c1 (centres undefined)	-7	7	21	-3	51*	16
Cc1cccc(NC2=NC(C)(C)N=C(N)N2)c1	0	-3	0	1	34	nt
O=C1/C(=C\c2cc(Br)cc(Br)c2O)SC(=S)N1Cc1ccccc1	15	47	32	20	91*	79*	Full FLuc ctr=37*
Nc1nc(=S)ss1	nt	nt	nt	0	nt	nt
COc1ccc(-c2csc3nc(C)nc(N4CCC(C)CC4)c23)cc1OC	7	39	22	6	66*	38	Full FLuc ctr=84*
CCCCN(CC)CCNC(=O)c1cc2c(-c3ccc(Cl)cc3)nn(C)c2s1	23	19	40	2	58*	33	Full FLuc ctr=31
Cc1cc(N2CCN(C(C(=O)NC3CCCC3)C(C)C)CC2)c2ccccc2n1 (centres undefined)	nt	nt	nt	-1	nt	nt
COc1ccc(Nc2nc3nonc3nc2N2CCCCC2)cc1	8	30	15	8	-18	nt
CC1=N/C(=C/c2ccco2)C(=O)O1	nt	nt	nt	1	nt	nt
O=C(COC(=O)CC1CC2CCC1C2)NCc1ccc(F)cc1 (centres undefined)	3	22	5	-1	17	nt
COc1ccc2nc3n(c(=O)c2c1)-c1ncccc1C(=O)NC3C (centres undefined)	nt	nt	nt	0	nt	nt
Cc1nn(-c2ccccc2)c(N2CCCC2)c1/C=N/NC(=O)c1ccccc1O	23	19	16	26	21	nt
COc1ccc(C(O)(CC(C)C)C(CN2CCOCC2)c2ccccc2)cc1 (centres undefined)	20	32	34	-1	77*	77*	Full FLuc ctr=31
SMILES	TIM10 inh	tim23-1 inh	tim10-1 inh	MPTP inh	Mdm2 MdmX PPI	Mdm2-MdmX conf	others
COCCN1C(=O)COc2ccccc2C1C(=O)NC1CCCCC1 (centres undefined)	nt	nt	nt	1	nt	nt
CCCNC(=O)C1(C)CCCN(C(=O)c2c(C)noc2C)C1 (centres undefined)	nt	nt	nt	-1	nt	nt
O=C(Cn1cnc2c(oc3nc4c(cc32)CCCC4)c1=O)Nc1cccc(Cl)c1	2	-6	3	2	57*	2
Cc1occc1C(=O)N/N=C/c1c(O)ccc2ccccc12	-18	-9	20	38	84*	83*	Full FLuc ctr=21
CC(=O)c1sc(NC(=O)CCS(=O)(=O)c2ccc(Cl)cc2)nc1C	18	21	26	0	51*	52*	Full FLuc ctr=69*
Cn1nnnc1Sc1ncnc2scc(-c3ccc(F)cc3)c12	4	19	34	1	100*	91*	Full FLuc ctr=54*
O=C(c1ccc2c(Cl)c3c(nc2c1)CCCC3)N1CCC(N2CCCCC2)CC1	4	16	10	-1	58*	25
Cc1cnc(NC(=O)COc2ccccc2Cl)s1	13	27	10	-1	53*	36
CC[C@]12c3[nH]c4ccc(Cl)cc4c3CCN1C(=O)[C@@H](CC(=O)NC/C=C(\C)CCC=C(C)C)C[C@@H]2C(=O)N1CCN(C(=O)c2ccco2)CC1	5	37	14	-1	66*	-11
CCc1ccc2c(c1)Sc1ccccc1CC2N1CCN(C)CC1 (centres undefined)	22	-59	-33	-6	44	nt
CC(=O)NC1(C)CCC2CC1C(C)=NC2(C)C (centres undefined)	nt	nt	nt	0	nt	nt
COc1cc2ccc(CC(N)=O)cc2cc1OC	nt	nt	nt	-1	nt	nt
COc1cccc(CNC(=O)c2cc3oc4ccccc4c3n2C)c1OC	-27	-1	-4	-3	97*	96*	Full FLuc ctr=47*
Cc1ccc(S(=O)(=O)NCc2ccccc2NS(=O)(=O)c2ccc(C)cc2)cc1	nt	nt	nt	1	nt	nt
Cc1cc(C)c2nc(SCC(=O)Nc3cc(C)on3)c(C#N)cc2c1	-8	-4	-27	-2	58*	8
O=C(NCc1ccco1)c1[nH]c(C(F)(F)F)nc1-c1ccccc1	nt	nt	nt	-2	nt	nt
O=C(NCc1ccco1)c1cccc(-c2ccc3nccn3c2)c1	nt	nt	nt	-1	nt	nt
COc1ccc2c(c1)c(C(C)=O)c(C)n2-c1ccc(C(C)=O)cc1	3	8	8	1	61*	61*	Full FLuc ctr=40*
Cn1c(NC2CCCCC2)cc(=O)n(C)c1=O	-11	2	4	-1	26	nt
O=C(Nc1cccnc1)c1cccs1	6	12	-1	0	77*	70*	Full FLuc ctr=40*
